Assay outcomes deposited in PubChem by National Center for Advancing Translational Sciences (NCATS).
D2 ag-1: D2 dopamine receptor (human) agonism; 0.53% of 340,000 active; activation, % at 2 µM; HEK293 T-REx D2 cells, calcium flux agonist mode; AID 485358; P14416;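 active = activation over 3 SD above normal in the single-dose calcium agonist read, cut at about 30% in these data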; also: 0% is about no effect
Target sequence (P14416 whole entry, looked up): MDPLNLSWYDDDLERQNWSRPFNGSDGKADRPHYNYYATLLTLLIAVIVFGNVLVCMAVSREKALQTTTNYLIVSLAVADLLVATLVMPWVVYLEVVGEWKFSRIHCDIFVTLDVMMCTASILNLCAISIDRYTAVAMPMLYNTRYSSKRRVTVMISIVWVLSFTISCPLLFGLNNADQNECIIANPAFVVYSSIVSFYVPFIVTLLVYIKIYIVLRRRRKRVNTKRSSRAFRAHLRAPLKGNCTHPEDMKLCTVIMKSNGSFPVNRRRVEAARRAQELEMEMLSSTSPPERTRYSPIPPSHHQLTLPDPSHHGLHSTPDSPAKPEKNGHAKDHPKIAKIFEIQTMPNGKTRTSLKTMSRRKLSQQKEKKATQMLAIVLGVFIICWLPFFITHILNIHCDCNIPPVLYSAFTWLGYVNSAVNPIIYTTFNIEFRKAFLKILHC
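Calcium-flux readout, 1 cycle/sec over 180 s following compound pin transfer, in inducible HEK293 Trex D2 cells (force-coupled); dopamine controls included. Positive calcium responses during this window marked compounds as potential agonists.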
D2 PAM-1: positively modulates the human D2 dopamine receptor allosterically; P14416; HEK293 T-REx D2, calcium flux, EC20 dopamine potentiation; 0.34% of 340,000 active; potentiation, % at 10 µM;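 active = potentiation over 3 SD above the plate norm, cut at about 30% in these data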; also: 0% is about no effect
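Cells plated with tetracycline inducer and held overnight at 30 C; calcium dye loaded 30–90 min at room temperature; baseline taken, compound added and read 180 s; EC20 dopamine then added and read 180 s.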
D2 ag-2: agonists of human D2 dopamine receptor (beta-arrestin). P14416. DiscoveRx PathHunter D2 beta-arrestin, luminescence, 90 min; 100% = 57 uM dopamine signal. activation, % (no concentration beside the values). 0.084% of 360,000 active. AID 624465; in the data active = activation above about 40%
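Agonist mode: compounds alone added to overnight-plated D2 PathHunter cells for 90 min at 37 C, with 57 uM final dopamine (EC100) defining full response. Beta-arrestin recruitment detected by chemiluminescent reagent, read after 1 h at ambient temperature.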
D2 PAM-2: human D2 receptor positive allosteric modulation | P14416 | DiscoveRx D2 beta-arrestin cells, luminescence, 90 min; 100% = 57 uM dopamine signal | potentiation, % (no concentration beside the values) | 0.23% of 360,000 active | AID 624464; in the data active = potentiation above about 50%
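PathHunter beta-arrestin assay in DiscoveRx D2 cells. Compounds were added with an EC20 of dopamine (50 nM final) for 90 min at 37 deg C. Luminescence was read 1 h after detection reagent, with 57 uM dopamine as the EC100 control.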
D2 antag: D2 dopamine receptor (human) antagonism. P14416. HEK293 TREx D2 cells, calcium flux, dopamine EC80. inhibition, % at 10 µM. 2% of 340,000 active. AID 485344; in the data active = inhibition above about 30%; inactive = below that, where a call was filed; also: 0% is about no effect
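HEK293 T-REx D2 cells, tet-induced, calcium dye no-wash. Cpd pintool add, 180 s kinetic, then EC80 DA, 180 s kinetic. Ca flux read.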
* hit, by the source's call; u = inconclusive; x = not tested or not shown. Rows were chosen to be rich in hits. Some 2.4% of all compounds tested hit in one or more screens of this group.

SMILES | D2 ag-1 | D2 PAM-1 | D2 ag-2 | D2 PAM-2 | D2 antag
Cc1ccc2nc(SCC(=O)c3ccc(Cl)cc3)nc(=O)n2c1 | -0.6 | 12.7 | -4.7 | -1.1 | 32.1*
CCCCN1CCc2c1nc1ccc(Br)cc1c2N | -0.8 | -22.2 | -0.5 | -21.8 | 67.9*
CC(=O)N1CCCc2cc(S(=O)(=O)N(CCN(C)C)Cc3ccccc3)ccc21 | 0.9 | 1.2 | x | x | x
O=c1[nH]c(CN2CCN(S(=O)(=O)/C=C/c3ccccc3)CC2)nc2ccccc12 | 0.5 | -6.7 | 0.3 | 4.2 | -35.4
O=C(CN1CCCC1)NC(c1ccccc1)c1ccccc1 | 1.7 | -6.1 | -2.1 | -13.0 | -6.2
CC1CCCN(CCOc2ccc3ccccc3c2Br)C1 (stereo unspecified) | 0.1 | -27.4 | -3.5 | -12.4 | 71.5*
CCCCNC(=O)CSc1cc(=O)n(C)c2ccccc12 | -0.9 | -2.7 | -4.1 | -6.3 | 35.4*
O=[N+]([O-])c1c(Nc2ccc(O)cc2)cc(Cl)c2nonc12 | 6.8 | -3.8 | -0.2 | -67.9 | 37.5*
Cc1cccc(Cn2c(CN3CCC(C(=O)NCCc4ccccc4)CC3)cc3ccccc32)c1 | x | 12.5 | x | x | x
CCOC(=O)Cc1ccc(NC(=O)NCc2c(-n3cccc3)sc3c2CCCC3)cc1 | -1.1 | -2.2 | x | x | x
O=C(CNc1ccccc1)N/N=C/c1ccc2c(c1)OCO2 | -0.5 | -8.3 | -0.2 | -10.4 | 37.3*
COc1ccccc1N1CCN(Cc2ccc(C(=O)O)cc2)CC1 | 1.0 | -2.6 | -8.1 | -17.4 | -2.3
Cc1cc(C)c2cc(C(=O)Nc3ccc(C)c(F)c3)[nH]c2c1 | 0.2 | -26.8 | 2.9 | -34.8 | 39.0*
Cc1cc(NC(=O)CS(=O)(=O)c2ccc(Cl)cc2)no1 | 0.1 | 44.5* | -1.9 | -7.0 | 1.5
Cn1nc(-c2ccccn2)nc2c(=O)n(C)c(=O)nc1-2 | 2.5 | 6.6 | 7.7 | -0.6 | -8.4
CSc1ccc(CNC(=O)c2ccc3c(c2)N(C)C(=O)C2CCCCN32)cc1 (stereo unspecified) | -0.5 | -5.3 | x | x | x
Cc1ccc(NC(=O)c2cccc(S(C)(=O)=O)c2)cc1 | 1.0 | 1.7 | -2.4 | -8.7 | -2.7
Cc1ccc(S(=O)(=O)N(C)C)cc1NC(=S)NCc1ccco1 | 0.3 | x | -3.8 | -43.2 | 39.7*
O=C(C[n+]1cccc(CNC(=O)c2ccc(OC(F)F)cc2)c1)Nc1ccc(F)cc1 | -0.5 | -24.5 | -2.0 | -34.9 | 2.1
O=C(NCc1cccnc1)c1ccc(COc2ccccc2Br)cc1 | -1.7 | -21.7 | 5.5 | -11.2 | 52.9*
Cc1ccccc1OCC(O)CN1CCN(CC(O)COc2ccccc2C)CC1 (stereo unspecified) | 0.9 | -30.4 | -3.2 | -26.7 | 61.6*
COc1ccccc1CNC(=O)C1CCN(S(=O)(=O)Cc2ccccc2)CC1 | 1.2 | 0.8 | x | x | x
CCOC(=O)c1c(C)oc2c1c(CN1CCN(C(=O)OCC)CC1)c(O)c1ccccc12 | 0.7 | -2.6 | u | 74.9* | 4.5
O=C(NCCC(=O)N1CCN(c2ccccn2)CC1)c1ccc(Br)cc1 | -1.0 | -13.6 | -3.5 | -9.0 | 57.6*
COC(=O)c1ccc(C(=O)OC)c(NC(=O)c2cc3nc(-c4ccc(C)cc4)cc(C(F)(F)F)n3n2)c1 | -0.7 | 4.8 | x | x | x
SMILES | D2 ag-1 | D2 PAM-1 | D2 ag-2 | D2 PAM-2 | D2 antag
COc1ccc(CNC(=O)c2cc3c(s2)CN(Cc2ccccc2)C3)cc1 | -0.3 | -20.9 | -0.8 | -16.2 | 20.9
COc1ccc(NC(=O)c2ccc(NC(=O)CCS(=O)(=O)c3cccs3)cc2)cc1Cl | 0.4 | 8.2 | x | x | x
N#C/C(=C1\C(=O)Nc2c(Cl)cc(Cl)cc21)c1nnc2n1CCCCC2 | x | x | 5.5 | 66.5* | x
CCOC(=O)c1ccc(NC(=O)C(C)Sc2nc(=O)cc(N)n2CCc2ccccc2)cc1 (stereo unspecified) | 0.4 | 5.3 | x | x | x
COc1ccc(S(=O)(=O)N2CCN(Cc3nc4ccc(C)cc4o3)CC2)cc1 | 1.1 | 0.4 | x | x | x
N#C/C(=C\c1ccc(F)cc1)C(=O)NCC1CCCO1 (stereo unspecified) | 1.0 | -3.1 | x | x | x
N#Cc1ccccc1OCc1nnc(-c2ccccc2Br)o1 | 0.2 | -4.5 | 2.2 | -1.2 | 11.7
CCC(C(=O)OCC(=O)Nc1c(C)nn(-c2ccccc2)c1C)c1ccccc1 (stereo unspecified) | -0.2 | 3.3 | -0.4 | 3.5 | 18.4
